Test results taken from PubChem BioAssay AID1159580 (chemical genetic matrix, 2015).
Where “and” joins values, the source holds several entries; their conditions need not be identical. Identical values can stand only once. Among all 5,500 compounds or so, about 2,000 (36%) were called active. Inconclusive results (about 18%) are left out. No stated cut-off is given here; in the data, active means normalized growth mostly below about 0.91 (no sharp cut-off); inconclusive means no clear call, values can overlap the other calls; inactive means mostly above about 0.92. This is one part of the list.

Test: chemical genetic growth profiling, strain panel (AID 1159580);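 further: tested at 20 µM; growth read once vehicle control cultures reached saturation at 30 °C; 1 = growth at the plate median or of vehicle wells; lower values mean less growth of the strain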
Details: S. cerevisiae deletion strains, growth OD

Measured: normalized growth

N#CC(O[C@@H]1O[C@H](CO[C@@H]2O[C@H](CO)[C@@H](O)[C@H](O)[C@H]2O)[C@@H](O)[C@H](O)[C@H]1O)c1ccccc1 (some centres not stated)
inactive: locus YAL013W, strain DEP1, hits give low values 1 | locus YAL021C, strain ccr4, hits give low values 0.965 | locus YAL026C, strain drs2, hits give low values 0.99 | locus YAL030W, strain snc1, hits give low values 0.986 | locus YBL061C, strain skt5, hits give low values 0.97 | locus YBR009C, strain hhf1, hits give low values 0.987 | locus YBR021W, strain FUR4, hits give low values 0.986 | locus YBR023C, strain chs3, hits give low values 0.979 | locus YBR171W, strain sec66, hits give low values 0.975 | locus YBR229C, strain ROT2, hits give low values 0.993 | locus YBR231C, strain swc5, hits give low values 0.981 | locus YBR279W, strain paf1, hits give low values 0.981 | locus YCL011C, strain gbp2, hits give low values 0.986 | locus YCL016C, strain dcc1, hits give low values 0.983 | locus YCL029C, strain bik1, hits give low values 1 | locus YCL061C, strain MRC1, hits give low values 0.99 | locus YCL069W, strain vba3, hits give low values 0.988 | locus YCR088W, strain abp1, hits give low values 0.975 | locus YDL005C, strain med2, hits give low values 0.967 | locus YDL035C, strain GPR1, hits give low values 1.01 | locus YDL040C, strain nat1, hits give low values 0.976 | locus YDL074C, strain BRE1, hits give low values 1.01 | locus YDL101C, strain DUN1, hits give low values 1 | locus YDL185W, strain tfp1, hits give low values 0.975 | locus YDL192W, strain arf1, hits give low values 0.998 | locus YDR001C, strain nth1, hits give low values 0.988 | locus YDR069C, strain doa4, hits give low values 0.975 | locus YDR101C, strain arx1, hits give low values 0.995 | locus YDR137W, strain rgp1, hits give low values 1.01 | locus YDR150W, strain NUM1, hits give low values 1.01 | locus YDR159W, strain sac3, hits give low values 0.961 | locus YDR162C, strain NBP2, hits give low values 1.04 | locus YDR195W, strain ref2 0.945 | locus YDR297W, strain sur2, hits give low values 0.992 | locus YDR318W, strain mcm21, hits give low values 1 | locus YDR334W, strain swr1, hits give low values 0.984 | locus YDR335W, strain msn5, hits give low values 0.988 | locus YDR388W, hits give low values 0.991 | locus YDR392W, strain spt3, hits give low values 0.974 | locus YDR502C, strain sam2, hits give low values 1.02 | locus YEL003W, strain gim4, hits give low values 0.99 | locus YEL037C, strain rad23, hits give low values 0.982 | locus YEL061C, strain CIN8 (second series), hits give low values 0.991 | locus YEL061C, strain CIN8, hits give low values 1 | locus YER015W, strain faa2, hits give low values 0.987 | locus YER016W, strain bim1, hits give low values 0.977 | locus YER110C, hits give low values 0.996 | locus YER111C, strain swi4, hits give low values 0.982 | locus YER155C, strain BEM2 (second series), hits give low values 0.966 | locus YER155C, strain BEM2, hits give low values 0.992 | locus YER167W, strain BCK2, hits give low values 1 | locus YFR010W, strain ubp6, hits give low values 0.977 | locus YGL078C, strain dbp3, hits give low values 0.989 | locus YGL086W, strain mad1, hits give low values 0.995 | locus YGL167C, strain pmr1, hits give low values 0.98 | locus YGL173C, strain kem1, hits give low values 0.963 | locus YGL227W, strain vid30, hits give low values 0.97 | locus YGL240W, strain doc1, hits give low values 0.971 | locus YGL248W, strain PDE1, hits give low values 1.05 | locus YGL253W, strain hxk2, hits give low values 0.985 | locus YGR135W, strain pre9, hits give low values 0.985 | locus YGR252W, strain gcn5, hits give low values 0.987 | locus YHR013C, strain ard1, hits give low values 0.964 | locus YHR027C, strain rpn1, hits give low values 0.98 | locus YHR030C, strain SLT2, hits give low values 1 and 0.975 | locus YHR079C, strain IRE1 (second series), hits give low values 0.99 | locus YHR079C, strain IRE1, hits give low values 0.971 | locus YHR094C, strain hxt1, hits give low values 0.978 | locus YHR129C, strain ARP1, hits give low values 1 | locus YHR142W, strain chs7, hits give low values 0.983 | locus YHR200W, strain rpn10, hits give low values 1 | locus YIL066C, strain RNR3, hits give low values 1.03 | locus YIL073C, strain SPO22, hits give low values 1.02 | locus YIL125W, strain kgd1, hits give low values 0.996 | locus YIR030C, strain dcg1, hits give low values 0.992 | locus YJL092W, strain hpr5, hits give low values 0.987 | locus YJL095W, strain BCK1 (second series), hits give low values 0.971 | locus YJL095W, strain BCK1, hits give low values 1.06 and 1.01 | locus YJL115W, strain asf1, hits give low values 0.977 | locus YJL129C, strain trk1, hits give low values 0.967 | locus YJL134W, strain LCB3, hits give low values 0.993 | locus YJL154C, strain vps35, hits give low values 0.979 | locus YJL164C, strain tpk1, hits give low values 0.98 | locus YJL166W, strain qcr8, hits give low values 0.982 | locus YJL168C, strain set2, hits give low values 0.993 | locus YJL187C, strain SWE1 (second series), hits give low values 1.02 | locus YJL187C, strain SWE1, hits give low values 0.994
